Source: PubChem BioAssay (several laboratories)
DSG3 Ab inh = inhibitors of pemphigus antibody binding to DSG3, primary screen, biochemical, bead-based, flow cytometry, scFv-GFP; 310,000 tested, 0.48% active; DSG3-coupled beads, scFv-anti-DSG3-GFP binding; active compounds read low; binding (percent of control), % at 10 µM;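 active = binding more than 3 SD below its plate's average and above zero; inconclusive = below that plate limit but binding exactly zero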;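 note: hits lower antibody fragment binding to DSG3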
VLA-4 inh = inhibition in human VLA-4 binding assay, primary screen, VLA-4 allosteric modulator project, MLPCN library, flow cytometry, VLA-4 expressing cells; ligand binding flow cytometry; inhibition, % (about 7 µM as worked out from the volumes in the protocol); 330,000 tested, 0.2% active; AID 2557, 2010
PKD1 kinase inh = inhibitors of human PKD1 kinase, biochemical, fluorescence polarization | Serine/threonine-protein kinase D1 (Homo sapiens), Q15139 | PKD1 kinase fluorescence polarization assay | inhibition, % (no concentration beside the values) | 200,000 tested, 0.056% active
LANA-H2B inh = blockers of LANA interaction with H2A/H2B – biochemical, FP readout, HTS, primary screen. cell-free LANA-H2A/H2B peptide, fluorescence polarization. inhibition, % (concentration not given with the values). 320,000 tested, 0.6% active. AID 2629, 2010; in the data active = inhibition mostly above about 10%, no sharp cut-off; inactive = mostly below about 6.7%
HDAC3 inhib = HDAC3 deacetylase inhibitors, primary screen, biochemical, fluorescence, cell-free homogeneous. Histone deacetylase 3 (Homo sapiens), O15379. inhibition, % at 8.3 µM. recombinant HDAC3, fluorogenic peptide/trypsin coupled. AID 2718, 2010. 320,000 tested, 0.15% active; in the data active = inhibition above about 26%, passing the limit was not always enough; inconclusive = no clear call, values can overlap the other calls
Target sequence (O15379 whole entry, looked up): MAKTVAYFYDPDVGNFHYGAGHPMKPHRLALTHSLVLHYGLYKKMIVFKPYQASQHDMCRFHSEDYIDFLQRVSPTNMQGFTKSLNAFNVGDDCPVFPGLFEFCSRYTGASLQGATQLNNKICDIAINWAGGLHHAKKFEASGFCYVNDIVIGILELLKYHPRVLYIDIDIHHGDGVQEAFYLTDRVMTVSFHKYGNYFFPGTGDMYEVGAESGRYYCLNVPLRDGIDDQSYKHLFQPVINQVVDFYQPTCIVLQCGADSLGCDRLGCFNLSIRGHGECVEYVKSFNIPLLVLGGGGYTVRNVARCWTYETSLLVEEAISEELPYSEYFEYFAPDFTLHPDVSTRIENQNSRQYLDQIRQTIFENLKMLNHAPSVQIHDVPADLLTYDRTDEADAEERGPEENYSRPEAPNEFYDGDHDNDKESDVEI
GRK2 aptamer HTS = compounds blocking aptamer binding on GRK2 – biochemical, human GRK2, bead flow cytometry, HTS, primary screen; Beta-adrenergic receptor kinase 1 (Homo sapiens), P25098; FAM-aptamer displacement from GRK2; inhibition of aptamer binding, % at 10 µM; 330,000 tested, 0.59% active; AID 488847, 2010;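 active = inhibition of aptamer binding above 40%, roughly 3 SD of noise, on plates passing a quality check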;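 note: median bead fluorescence of bound FAM aptamer so fluorescent compounds give negative values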
Hits are given with their value; – = inactive; ? = inconclusive; · = no result shown; + = active, no number; ! = not active in a repeat. Shown are actives, neighbours in structure and some others; about 1.8% of the full set was active somewhere. Cut-off read from the data, not from the text of the source, unless noted: active = inhibition above about 50%; inactive = the rest.

SMILES	DSG3 Ab inh	VLA-4 inh	PKD1 kinase inh	LANA-H2B inh	HDAC3 inhib	GRK2 aptamer HTS
Cc1ccn(C)c(=N)c1	–	–	·	–	–	–
C/C(=N\Nc1ccc(Cl)c(C(=O)O)c1)c1ccc(N2CCOCC2)cc1	–	–	·	11	–	–
COc1cccc2c1cc1c(=O)n(CC(=O)NCCCN3CCN(C)CC3)nc(C)n12	·	–	·	–	–	–
CCCc1cc(=O)[nH]c(SCC(=O)N2CCc3ccccc3C2)n1	–	–	·	+	–	–
CCC(=O)Nc1cccc(C2=NOC3(C2)C[C@@H](C(N)=O)N(C(=O)C2(C)CC2)C3)c1 (some centres undefined)	–	–	·	–	–	–
Cc1cc(Cl)ccc1N=c1ssnc1Cl	53	–	–	–	–	–
Cc1cc(C)cc(NS(=O)(=O)c2ccc3c(c2)C(C)(C)C(=O)N3C)c1	–	–	·	11	–	–
O=C(CN(c1cccc(Cl)c1)S(=O)(=O)c1ccc(Cl)cc1)N1CCc2ccccc2C1	–	–	–	–	–	–
COC(=O)c1c([N+](=O)[O-])c(OC)c(OC)c(OC)c1[N+](=O)[O-]	–	–	–	–	–	–
CC1=CC(=O)c2c(O)ccc(O)c2C1=O	·	–	–	17	–	46
COc1ccc(N2CCN(S(=O)(=O)c3cnc[nH]3)CC2)cc1	–	–	·	33.2	–	–
Cc1cc(C(=O)COC(=O)C2=COCCO2)c(C)n1-c1cccc(F)c1	–	–	·	–	–	–
CCCCn1c(N)c(N(CC(C)C)C(=O)CCNC(=O)c2ccc(Cl)cc2)c(=O)[nH]c1=O	–	–	·	–	–	–
COc1cc(CN2CCC(n3nccc3NC(=O)c3ccc4c(c3)OCO4)CC2)ccc1O	–	–	·	47	–	–
COc1ccc(NC(=O)c2cc3c(COC(C)=O)cnc(C)c3oc2=Nc2cccc(C(=O)O)c2)c(OC)c1	66	–	·	–	–	–
COCCCN1C(=O)C(=O)/C(=C(/O)c2ccc(S(=O)(=O)N3CCCCC3)cc2)C1c1ccc(O)c(OC)c1 (centres undefined)	–	–	·	–	?	–
O=C(Nc1nnc(C23CC4CC(CC(C4)C2)C3)s1)c1ccco1	71	–	–	–	–	–
Cc1ccc(N(C)S(=O)(=O)c2ccc(-c3ccc(=O)[nH]n3)s2)cc1C	–	–	·	–	–	–
CC(=O)c1c(OC(=O)c2ccccc2)ccnc1C(F)(F)F	–	–	·	–	–	–
CC1(C)NC(C(=O)O)Cc2c1[nH]c1ccccc21 (centres undefined)	–	–	–	7.0	–	–
Clc1ccc(-c2nc3cc(CN4CCCCC4)ccc3o2)cc1	72.3	–	·	–	–	–
Cc1c(CC(=O)O)c(=O)oc2cc(OCc3ccc(Cl)cc3)ccc12	–	–	·	44	–	–
COc1cc(/C=C2\N=C(C)OC2=O)cc(OC)c1OC	–	–	·	–	36	–
COCCCNC(=O)Cn1cnc2c(OCc3ccccc3)ncnc21	–	–	·	194	–	–
CCOC(=O)c1cn(-c2ccc([N+](=O)[O-])cc2)c2cc(Cl)c([N+](=O)[O-])cc2c1=O	62	–	–	–	–	–
SMILES	DSG3 Ab inh	VLA-4 inh	PKD1 kinase inh	LANA-H2B inh	HDAC3 inhib	GRK2 aptamer HTS
Cc1cccc(NC(=O)COC(=O)Cc2cccc(C(F)(F)F)c2)c1C	–	–	–	+	–	–
COCCNS(=O)(=O)c1cc(-c2nn(C)c(=O)c3ccccc23)ccc1C	–	–	–	–	–	–
C#CCN(C[C@H]1[C@H](OC(=O)NCc2ccccc2)[C@H](OC(=O)NCc2ccccc2)C[C@H]2C(=O)N(c3ccccc3)C(=O)[C@@H]12)S(=O)(=O)c1ccc(C)cc1	89.4	·	·	·	·	·
O=C(Nc1ccccc1C(=O)NCCCN1CCOCC1)c1ccc(Cl)cc1	–	–	·	88	–	–
COc1cccc2cc(C(=O)N3CCCCCCC3)c(=O)oc12	19	–	·	–	–	–
COc1ccc(-c2nnc3ccc(SCC(=O)Nc4nc5ccccc5s4)nn23)cc1OC	–	–	–	–	–	–
c1ccc2[nH]c3cc4ncnc4cc3nc2c1	–	–	–	26	–	–
C[C@@H]1C[C@H]2[C@@H]3CCC4=CC(=O)C=C[C@]4(C)[C@@]3(F)[C@@H](O)C[C@]2(C)[C@@]1(O)C(=O)CO	–	–	·	–	–	–
CCc1ccc(OCC(=O)Nc2ccc(N3CCN(C(=O)c4ccccc4)CC3)cc2)cc1	95	–	·	–	–	–
CCOC(=O)C1=C(CSc2nc(-c3ccccc3)ccc2C#N)OC(N)=C(C#N)C1c1ccccc1 (centres undefined)	–	–	–	198	–	–
CC(OC(=O)C1CC1)C(=O)Nc1ncc(Cl)cc1Cl (centres undefined)	–	–	·	–	–	–
Cc1ccccc1N1CCN(CCN2C(=O)CC(=C3c4ccccc4-c4ccccc43)C2=O)CC1	88	–	–	–	–	–
CC(C)(C)OC(=O)NCC(=O)NNC(=O)C(C(=O)OCc1ccccc1)c1ccccc1 (centres undefined)	–	–	·	–	–	–
O=C(COC(=O)c1cncc(Br)c1)NC12CC3CC(CC(C3)C1)C2	·	–	·	20	–	–
Cc1ccc(NC(=O)Nc2ccc3c(c2)nc(C)n3C)cc1	–	–	–	–	–	–
CCOC(=O)c1ccc(N2C(=O)CC(N(C)CCc3ccc(OC)c(OC)c3)C2=O)cc1 (centres undefined)	–	–	–	–	–	–
CC1Sc2ccc(S(=O)(=O)CCC(=O)N3CCN(c4ccccc4)CC3)cc2NC1=O (centres undefined)	–	–	·	–	–	–
COCCn1c(SCC(=O)N2CCCc3ccccc32)nc2c(c1=O)SC(C)C2 (centres undefined)	–	–	–	–	–	–
O=C(c1ccc(CNS(=O)(=O)c2ccc(Br)cc2)cc1)N1CCCCC1	–	–	·	–	–	–
CCn1c(O)c(/C=C2\C=NN=C2c2ccccc2)sc1=S	·	–	·	14.6	–	–
O=C1CC2(CCN(C(=O)c3cccc(Br)c3)CC2)Oc2ccccc21	–	–	·	19	–	–
O=C(Cn1nnc2ccccc21)c1ccc(Br)cc1	13	–	·	–	–	–
Cc1cc(C)cc(N(CC(=O)NC2CCC(C)CC2)S(=O)(=O)c2c(C)noc2C)c1 (centres undefined)	91	–	–	–	–	–
COc1ccc(N2C(=O)CSC2c2ccc(F)cc2)cc1 (centres undefined)	–	–	·	–	–	–
COC(=O)c1[nH]c2ccc(F)cc2c1NC(=O)C1=COCCO1	–	–	–	11	–	–
O=C(O)c1cc(S(=O)(=O)NC(CO)C(O)c2ccc([N+](=O)[O-])cc2)ccc1Br (centres undefined)	–	–	·	–	–	–
Fc1ccccc1C1c2[nH]c3ccccc3c2CCN1Cc1ccoc1 (centres undefined)	–	–	–	–	–	–
O=C(CN1C(=O)/C(=C2\SC(=S)N(CCS(=O)(=O)O)C2=O)c2ccccc21)Nc1cccc(Br)c1	45	–	·	–	–	–
